HIV RNase H inh-1: inhibitors of HIV-1 reverse transcriptase RNase H; RT-RNase H RNA/DNA duplex cleavage, fluorescence; inhibition, % at 10 µM; hit rate 1.9% among 65,000; in the data active = inhibition above about 50%
HIV RNase H inh-2: confirmation of HIV-1 reverse transcriptase RNase H inhibitors; shares compounds with HIV RNase H inh-1; Recombinant RT RNase H, fluorescent RNA/DNA duplex cleavage; AID 651; inhibition, % at 10 µM; hit rate 39% among 1,000; in the data active = inhibition above about 48%; inconclusive = no clear call, values can overlap the other calls
Of the large screens only hits and unclear results are named; the others gave an inactive call (follow-up assays come after a bar, where shown). Many of the other results were omitted from the sample, so hits are more common in it than they were.

Clc1ss/c(=N\c2ccccn2)c1Cl	HIV RNase H inh-1 68 | HIV RNase H inh-2 inactive
CCOC(=O)C1CCCN(C(=O)c2sc3nc(-c4ccc(OC)cc4)cn3c2C)C1 (stereo not given)	none
CCOC(=O)C1=C(C(C)=O)C(c2cccnc2)C(C#N)=C(N)O1 (stereo not given)	none
COc1cc(C(=O)Nc2ccc(-c3nc4cc(C)ccc4o3)c(O)c2)cc(OC)c1OC	none
CC(C)C(NC(=O)C1CCCCC1)C(=O)NC1CCN(Cc2ccccc2)CC1 (stereo not given)	none
O=C(COC(=O)C1CCCCC1)Nc1ccc(N2CCCCC2)cc1	none
COc1cc(OC)nc(NC(=O)CSc2nc3ccccc3o2)n1	none
Cc1ccnc(SCCn2c(N3CC(C)CC(C)C3)nc3c2c(=O)n(C)c(=O)n3C)n1 (stereo not given)	none
S=C(c1ccc(Cl)cc1)N1CCOCC1	HIV RNase H inh-1 90 | HIV RNase H inh-2 58
COc1ccccc1N1CCN(C(c2cc3cc(C)ccc3[nH]c2=O)c2nnnn2C2CCCC2)CC1 (stereo not given)	HIV RNase H inh-1 54 | HIV RNase H inh-2 inactive
CC(=O)Nc1ccc(C(=O)CSc2nnc3scc(-c4ccccc4)n23)cc1	none
COc1ccc(-c2nc(NC(=O)CSc3nnc(C)s3)ns2)cc1	none
CCCCn1c(SCc2ccc(Cl)cc2)nc2c1c(=O)[nH]c(=O)n2C	HIV RNase H inh-1 54 | HIV RNase H inh-2 inactive
N#Cc1c(NCCO)nc(NCc2ccccc2)c2c1CCN(Cc1ccccc1)C2	none
CN(C)c1ccc(NC(=O)CSc2nc3c(c(=O)[nH]2)CCCC3)cc1	none
COc1ccccc1OCC(=O)NC1CCCCCC1	none
O=C(CSc1nc2ccccc2c(=O)n1Cc1ccco1)NCc1ccccc1	none
COc1ccc(N2CCCn3c2nc2c3c(=O)n(CCc3ccccc3)c(=O)n2C)cc1	none
CN(C)S(=O)(=O)CC12CCC(CC1=O)C2(C)C (stereo not given)	none
COc1ccc(-n2cnnc2SCc2csc(-c3ccccc3)n2)cc1	none
Cc1cc(NS(=O)(=O)c2ccc(NC(=O)CCCC(=O)O)cc2)nc(C)n1	none
CCOc1ccccc1N1CSC2=C(C#N)C(c3c(OC)ccc4ccccc34)CC(=O)N2C1 (stereo not given)	HIV RNase H inh-1 72.8 | HIV RNase H inh-2 64.3
COc1ccc(-n2c(=S)[nH]c3cc(C(=O)NCc4ccco4)ccc3c2=O)cc1OC	none
COc1ccc(-n2c(C)cc(C(=O)Cn3nnc4ccccc4c3=O)c2C)cc1	none
COc1ccc(NC(=O)CC2Sc3ncnn3C2=O)cc1 (stereo not given)	none
COc1ccc(-n2c(C)cc(C(=O)COc3ccc(-n4cnnn4)cc3)c2C)cc1	HIV RNase H inh-1 53 | HIV RNase H inh-2 inactive
COc1ccc2[nH]c(=O)c(CN(C(=O)C3CCCO3)c3ccc(C)cc3)cc2c1 (stereo not given)	none
N#Cc1cc2c([nH]c1=S)CCCCCC2	HIV RNase H inh-1 81 | HIV RNase H inh-2 inactive
COc1ccc(OC)c(-c2nc3c(C)n[nH]c(=O)c3[nH]2)c1	none
O=C(NCc1cccs1)c1cc(-c2cccs2)on1	none
O=C(c1ccco1)N1CCN(C(c2cccs2)c2nnnn2C2CCCCC2)CC1 (stereo not given)	none
CC(C)CSc1nc2c(c(=O)[nH]c(=O)n2C)n1CCc1ccccc1	none
CN(C(=O)Cn1c(=O)n(CCCCC(=O)NC2CCCC2)c(=O)c2ccccc21)C1CCCCC1	none
COC(=O)c1cccc(N2C(=O)C(Cl)=C(N3CCOCC3)C2=O)c1	HIV RNase H inh-1 83.3 | HIV RNase H inh-2 62.3
Cc1ccc(-n2nnnc2SCC(N)=O)c(C)c1	none
CO/C([O-])=N/c1c[n+](-c2ccc(C)cc2)no1	none
COCCn1c(COc2ccc(C)cc2)nc2ccccc21	none
CCOC(=O)CC(=O)CSc1nc2c(cc1C#N)CCCCC2	none
COc1ccc(N/C(C)=C2/C(=O)C(=O)N(CCO)C2c2ccc(Br)cc2)cc1 (stereo not given)	none
CCCCc1c(C)c2ccc(OC)c(/C(C)=N\O)c2oc1=O	none
CCOC(=O)c1sc(NC(=O)CSc2nc3c(cc2C#N)CCC3)c(C#N)c1C	none
COc1cc(NS(=O)(=O)c2ccc(Br)s2)cc(OC)c1	none
c1ccc(Nc2nc3ccccc3[nH]2)nc1	HIV RNase H inh-1 80 | HIV RNase H inh-2 inactive
CN(C)S(=O)(=O)c1ccc(C(=O)OCC(=O)c2ccc(OC(F)F)cc2OC(F)F)cc1	none
CCCOc1ccc(C2C(C(=O)c3ccco3)=C(O)C(=O)N2CCCn2ccnc2)cc1 (stereo not given)	none
Clc1ccc(SCCn2ccnc2)cc1	none
CN(CC(=O)NCc1cccs1)S(=O)(=O)c1cccc2nsnc12	none
Cn1c(=O)n(C)c2cc(S(=O)(=O)O)ccc21	none
Cc1nc(N2CCN(c3ccccc3)CC2)nc2c1C(=O)CC(C)C2 (stereo not given)	none
Nc1c(C(=O)NCc2cccnc2)sc(=S)n1-c1ccccc1	HIV RNase H inh-1 60 | HIV RNase H inh-2 63
CC(=O)C1=C(C)NC(SCC(=O)c2ccc(C)cc2)=C(C#N)C1c1ccco1 (stereo not given)	none
Cc1cc(C)nc(Nc2nc3ccccc3[nH]2)n1	none
CCC(c1nnc(SCC(=O)Nc2nnc(-c3ccccc3)o2)n1Cc1ccccc1)N(C)C (stereo not given)	none
COc1ccc(-n2c(N)c(C(=O)NCC3CCCO3)sc2=S)cc1 (stereo not given)	none
COc1ccc2c(c1)OC13CCN(C)CC1C2C(C(=O)c1ccc(F)cc1)C(=O)N3 (stereo not given)	none
Cn1c(=O)n(-c2cccc(Cl)c2)c(=O)n1C	none
COc1ccc(CCNC(=O)COC(=O)c2ccco2)cc1OC	none
CCOC(=O)CSc1cccc2cccnc12	none
COCC(=O)/C=C1\Sc2ccccc2N1C	none
Cc1cc(NC(=O)CSc2ccc(-c3nc4cc(C)c(C)cc4[nH]3)cn2)no1	HIV RNase H inh-1 70 | HIV RNase H inh-2 72
Cc1nn2c(-c3cccc(NC(=O)CSc4nc5ccccc5o4)c3)nnc2c2ccccc12	HIV RNase H inh-1 89 | HIV RNase H inh-2 66
O=C(Nc1ccccc1Oc1ccccc1)C1CC1	none
N#Cc1c(N)nc(SCC(=O)NC2CCCCC2)c(C#N)c1-c1ccc(Cl)cc1	HIV RNase H inh-1 82 | HIV RNase H inh-2 59
CCC(C)(C)NC(=O)C(OC(=O)c1ccco1)c1ccccc1OC (stereo not given)	none
COC(=O)c1ccccc1NS(=O)(=O)c1cn(C)c(=O)n(C)c1=O	none
Cc1cc(NC(=O)CN2CCN(Cc3ccccc3)CC2)nc2c1c(=O)oc1ccccc12	none
N#Cc1nc(-c2cccs2)oc1NCCCN1CCOCC1	none
O=c1c2ccccc2nc2n1CCN2Cc1ccc(Cl)cc1	none
COc1ccc(CCNC(=O)c2ccc3nc(-c4ccco4)c(-c4ccco4)nc3c2)cc1OC	HIV RNase H inh-1 93.1 | HIV RNase H inh-2 inactive
O=C(CSc1ccc2nnc(-c3ccccn3)n2n1)Nc1ccc2c(c1)OCO2	none
CC(NC(=O)c1cccc(F)c1)C(c1cccs1)N1CCN(C)CC1 (stereo not given)	none
COc1ccccc1N1CCN(C(c2cc3ccc(C)cc3[nH]c2=O)c2nnnn2C2CCCC2)CC1 (stereo not given)	none
CS(=O)CSc1nc2c(cc1C#N)CCCC2 (stereo not given)	none
N#Cc1c(N)oc(-c2ccco2)c1-c1ccco1	none
Cc1cc(NC(=O)C23CCC(C)(c4nc5cc(Cl)c(Cl)cc5nc42)C3(C)C)no1 (stereo not given)	none
O=C(NC1CCS(=O)(=O)C1)c1c(NC(=O)C2COc3ccccc3O2)sc2c1CCCC2 (stereo not given)	HIV RNase H inh-1 54.3 | HIV RNase H inh-2 70.0
Cc1ccc(Cn2c(Sc3nccc(C)n3)nc3c2c(=O)[nH]c(=O)n3C)cc1	none
CC(C)CC(C(=O)Nc1ccc2c(c1)OCCO2)N1C(=O)c2ccccc2C1=O (stereo not given)	none
O=C(Nc1ccccc1OC(F)F)c1ccc(Br)o1	none
CC(C)(C)C1CCc2c(sc3c2C(=O)NC(c2ccco2)N3)C1 (stereo not given)	none
CC(=O)C1=C(C)NC(SCC(N)=O)=C(C#N)C1c1cccnc1 (stereo not given)	HIV RNase H inh-1 61.5 | HIV RNase H inh-2 inactive
Cc1csc(NC(=O)CSc2nnc(Cn3c(=O)sc4ccccc43)n2-c2ccccc2)n1	none
COc1ccc(C2C(C(C)=O)=C(C)N=c3s/c(=C/c4ccc5c(c4)OCO5)c(=O)n32)cc1 (stereo not given)	HIV RNase H inh-1 70 | HIV RNase H inh-2 54

Screening data deposited in PubChem BioAssay by University of Pittsburgh Molecular Library Screening Center.
